# Data reported in the supplement of paper PMC10037445.
# Whole data set: some 2,900 compounds, median “NF-kB SEAP reporter activity, fold change vs agonist alone” near 0.99, cut for the highest 2% near 2.6. Shown is part of a subset that was picked to be rich in the highest values.
# Experiments:
# [1] = tested on: RAW-Dual; test: NF-kB SEAP reporter activity, fold change vs agonist alone; cytotoxicity flag (confluency mask): not cytotoxic; higher = enhanced NF-kB activity
# How it was run: (§1)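 Library stock was pin-tooled at 50 nL into 384-well plates of RAW-Dual macrophages (50,000 cells/well, DMEM), followed 1 h later by a PRR agonist, and the cells were kept at 37 °C, 5% CO2. Supernatant collected after 20 hours was read for IRF by QuantiLuc luminescence and for NF-κB by QuantiBlue absorbance at 620 nm. Reporter activity is fold change over agonist-alone wells, and a well counted as cytotoxic when its IncuCyte confluency was below 70% of agonist controls in both mask sets.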
# [2] = tested on: RAW-Dual; test: NF-kB SEAP reporter activity, fold change vs agonist alone; higher = enhanced NF-kB activity; conditions: library stock concentration (final ~1000-fold dilution): 10 mM
# How it was run: as §1
# [3] = tested on: RAW-Dual; test: NF-kB SEAP reporter activity, fold change vs agonist alone; cytotoxicity flag (confluency mask): cytotoxic (confluency <70% of control); higher = enhanced NF-kB activity
# How it was run: as §1
# [4] = agonist: ODN 1826 (TLR9) 0.5 ug/mL
# [5] = agonist: Pam2CSK4 (TLR2/6) 0.1 ug/mL
# [6] = agonist: Pam3CSK4 (TLR2/1) 0.1 ug/mL
# [7] = cytotoxicity flag (confluency mask): not cytotoxic, agonist: Imiquimod (TLR7) […]
# [8] = cytotoxicity flag (confluency mask): not cytotoxic, agonist: MPLA (TLR4) […]
smiles,measurement,setting,value
COc1cccc(CCc2ccccc2OCC(CN(C)C)OC(=O)CCC(=O)O)c1.Cl (configuration not stated) (library stock concentration (final ~1000-fold dilution): 10 mM),NF-kB SEAP reporter activity,[1]; agonist: LPS (TLR4) 0.1 ug/mL,1.33
same,NF-kB SEAP reporter activity,[1]; [4],0.733
same,NF-kB SEAP reporter activity,[1]; [5],1.03
same,NF-kB SEAP reporter activity,[1]; [6],0.924
COc1cccc(CCc2ccccc2OCC(CN(C)C)OC(=O)CCC(=O)O)c1.Cl (configuration not stated),NF-kB SEAP reporter activity,[2]; [7],1.22
same,NF-kB SEAP reporter activity,[2]; [8],1.03
Cc1cc(C)cc(C(=O)NOCCCCCC(=O)NO)c1 (library stock concentration (final ~1000-fold dilution): 10 mM),NF-kB SEAP reporter activity,[3]; agonist: LPS (TLR4) 0.1 ug/mL,5.28
same,NF-kB SEAP reporter activity,[3]; [4],2.33
same,NF-kB SEAP reporter activity,[3]; [5],0.935
same,NF-kB SEAP reporter activity,[3]; [6],1.43
Cc1cc(Cl)ccc1OCCCC(=O)NO,NF-kB SEAP reporter activity,[2]; [7],1.35
same,NF-kB SEAP reporter activity,[2]; [8],1.31
Cc1cc(C)cc(C(=O)NOCCCCCC(=O)NO)c1,NF-kB SEAP reporter activity,"[2]; cytotoxicity flag (confluency mask): cytotoxic (confluency <70% of control), agonist: Imiquimod (TLR7) […]",1.41
same,NF-kB SEAP reporter activity,"[2]; cytotoxicity flag (confluency mask): cytotoxic (confluency <70% of control), agonist: MPLA (TLR4) […]",2.74
Cc1cc(Cl)ccc1OCCCC(=O)NO (library stock concentration (final ~1000-fold dilution): 10 mM),NF-kB SEAP reporter activity,[1]; agonist: LPS (TLR4) 0.1 ug/mL,1.51
same,NF-kB SEAP reporter activity,[1]; [4],0.823
same,NF-kB SEAP reporter activity,[1]; [5],0.939
same,NF-kB SEAP reporter activity,[1]; [6],0.726
CNC(C)C(=O)NC1CN(C(=O)CC(C)C)CCC2CCC(C(=O)NC(c3ccccc3)c3ccccc3)N2C1=O (configuration not stated) (library stock concentration (final ~1000-fold dilution): 10 mM),NF-kB SEAP reporter activity,[1]; agonist: LPS (TLR4) 0.1 ug/mL,0.854
same,NF-kB SEAP reporter activity,[1]; [4],1.1
same,NF-kB SEAP reporter activity,[1]; [5],0.925
same,NF-kB SEAP reporter activity,[1]; [6],1.08
CNC(C)C(=O)NC1CN(C(=O)CC(C)C)CCC2CCC(C(=O)NC(c3ccccc3)c3ccccc3)N2C1=O (configuration not stated),NF-kB SEAP reporter activity,[2]; [7],0.948
same,NF-kB SEAP reporter activity,[2]; [8],0.82
Nc1ccc(C(=O)Nc2cccc(-c3nc(N4CCOCC4)c4oc5ncccc5c4n3)c2)cn1 (library stock concentration (final ~1000-fold dilution): 10 mM),NF-kB SEAP reporter activity,[1]; agonist: LPS (TLR4) 0.1 ug/mL,2.62
same,NF-kB SEAP reporter activity,[1]; [4],0.304
same,NF-kB SEAP reporter activity,[1]; [5],0.638
same,NF-kB SEAP reporter activity,[1]; [6],0.805
Nc1ccc(-c2cccc(C(=O)Nc3cnc4nc(N5CCOCC5)oc4c3)n2)cn1 (library stock concentration (final ~1000-fold dilution): 10 mM),NF-kB SEAP reporter activity,[1]; agonist: LPS (TLR4) 0.1 ug/mL,1.43
same,NF-kB SEAP reporter activity,[1]; [4],1.01
same,NF-kB SEAP reporter activity,[1]; [5],0.911
same,NF-kB SEAP reporter activity,[1]; [6],1.33
Oc1cccc(-c2nc(N3CCOCC3)c3oc4ncccc4c3n2)c1,NF-kB SEAP reporter activity,[2]; [7],2.46
same,NF-kB SEAP reporter activity,[2]; [8],2.44
N#Cc1cccc(-c2c[nH]c3ncnc(N4CCOCC4)c23)c1 (library stock concentration (final ~1000-fold dilution): 10 mM),NF-kB SEAP reporter activity,[1]; agonist: LPS (TLR4) 0.1 ug/mL,0.963
same,NF-kB SEAP reporter activity,[1]; [4],0.792
same,NF-kB SEAP reporter activity,[1]; [5],0.588
same,NF-kB SEAP reporter activity,[1]; [6],0.962
Nc1ccc(C(=O)Nc2cccc(-c3nc(N4CCOCC4)c4oc5ncccc5c4n3)c2)cn1,NF-kB SEAP reporter activity,[2]; [7],1.77
same,NF-kB SEAP reporter activity,[2]; [8],2.3
CCn1c(-c2nonc2N)nc2cnc(Oc3cccc(NC(=O)c4ccc(OCCN5CCOCC5)cc4)c3)cc21.Cl,NF-kB SEAP reporter activity,[2]; [7],1.48
same,NF-kB SEAP reporter activity,[2]; [8],1.41
Nc1ccc(-c2cccc(C(=O)Nc3cnc4nc(N5CCOCC5)oc4c3)n2)cn1,NF-kB SEAP reporter activity,[2]; [7],1.04
same,NF-kB SEAP reporter activity,[2]; [8],1.08
CC(Oc1cc(-n2cnc3ccc(CN4CCN(C)CC4)cc32)sc1C(N)=O)c1ccccc1C(F)(F)F (configuration not stated),NF-kB SEAP reporter activity,[2]; [7],0.909
same,NF-kB SEAP reporter activity,[2]; [8],0.993
N#Cc1cccc(-c2c[nH]c3ncnc(N4CCOCC4)c23)c1,NF-kB SEAP reporter activity,[2]; [7],1.01
same,NF-kB SEAP reporter activity,[2]; [8],0.873
Cc1csc(-c2nc[nH]c2-c2ccc3ncsc3c2)n1.Cl,NF-kB SEAP reporter activity,[2]; [7],0.927
same,NF-kB SEAP reporter activity,[2]; [8],1.34
Cc1csc(-c2nc[nH]c2-c2ccc3ncsc3c2)n1.Cl (library stock concentration (final ~1000-fold dilution): 10 mM),NF-kB SEAP reporter activity,[1]; agonist: LPS (TLR4) 0.1 ug/mL,2.26
same,NF-kB SEAP reporter activity,[1]; [4],1.18
same,NF-kB SEAP reporter activity,[1]; [5],1.24
same,NF-kB SEAP reporter activity,[1]; [6],1.47
CC1(C)OCCn2c1nc1c(N3CCOCC3)nc(-c3cnc(N)nc3)nc12 (library stock concentration (final ~1000-fold dilution): 10 mM),NF-kB SEAP reporter activity,[1]; agonist: LPS (TLR4) 0.1 ug/mL,1.42
same,NF-kB SEAP reporter activity,[1]; [4],0.768
same,NF-kB SEAP reporter activity,[1]; [5],0.464
same,NF-kB SEAP reporter activity,[1]; [6],0.544
Oc1cccc(-c2nc(N3CCOCC3)c3oc4ncccc4c3n2)c1 (library stock concentration (final ~1000-fold dilution): 10 mM),NF-kB SEAP reporter activity,[1]; agonist: LPS (TLR4) 0.1 ug/mL,4.71
same,NF-kB SEAP reporter activity,[1]; [4],0.369
same,NF-kB SEAP reporter activity,[1]; [5],0.849
same,NF-kB SEAP reporter activity,[1]; [6],1.34
CC1(C)OCCn2c1nc1c(N3CCOCC3)nc(-c3cnc(N)nc3)nc12,NF-kB SEAP reporter activity,[2]; [7],1.02
same,NF-kB SEAP reporter activity,[2]; [8],1.07
CCn1c(-c2nonc2N)nc2cnc(Oc3cccc(NC(=O)c4ccc(OCCN5CCOCC5)cc4)c3)cc21.Cl (library stock concentration (final ~1000-fold dilution): 10 mM),NF-kB SEAP reporter activity,[1]; agonist: LPS (TLR4) 0.1 ug/mL,1.31
same,NF-kB SEAP reporter activity,[1]; [4],0.288
same,NF-kB SEAP reporter activity,[1]; [5],1.12
same,NF-kB SEAP reporter activity,[1]; [6],1.56
CC(Oc1cc(-n2cnc3ccc(CN4CCN(C)CC4)cc32)sc1C(N)=O)c1ccccc1C(F)(F)F (configuration not stated) (library stock concentration (final ~1000-fold dilution): 10 mM),NF-kB SEAP reporter activity,[1]; agonist: LPS (TLR4) 0.1 ug/mL,1.15
same,NF-kB SEAP reporter activity,[1]; [4],0.967
same,NF-kB SEAP reporter activity,[1]; [5],0.97
same,NF-kB SEAP reporter activity,[1]; [6],0.799
